For 14 compounds, Potency and activity, negative = cell killing results are on record in PubChem BioAssay (NCATS).

The subject of assay [1] is HeLa. The assay can be described thus: Primary qHTS to identify gynecologic anti-cancer compounds using libraries of approved drugs and bioactive compounds (AID 1345084). Note: nearly all actives have a fitted effect of over 55% in size. To be noted: Gynecologic cancer cell panel viability, ATPlite luminescence, 48 h; series mostly up to 57.5 µM. A digest of the protocol:
(§1)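 In this quantitative HTS, cell killing is estimated from loss of ATP-dependent luciferase light. Cells see five compound concentrations over a 48 h exposure.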
Background: Quantitative high-throughput screening tests each substance at several concentrations.

Assay [2] concerns Hek293T. The assay is described as above. To be noted: Gynecologic cancer cell panel viability, ATPlite luminescence, 48 h, control line for the selectivity index; series mostly up to 57.5 µM. A digest of the protocol: as §1
A general note: Cellular ATP, detected with luciferase, serves as a proxy for viable cell number.

In assay [3] the test system is JEG-3. The assay is described as above. To be noted: Gynecologic cancer cell panel viability, ATPlite luminescence, 48 h; series mostly up to 57.5 µM. A digest of the protocol: as §1
For assay [4], the system named is OV90. Described as above. To be noted: Gynecologic cancer cell panel viability, ATPlite luminescence, 48 h; series mostly up to 57.5 µM. A digest of the protocol:
as §1

Assay [5] has as its system PA-1. The assay is described as above. To be noted: Gynecologic cancer cell panel viability, ATPlite luminescence, 48 h; series mostly up to 57.5 µM. A digest of the protocol: as §1
Assay [6] relates to SKOV3. The assay is described as above. To be noted: Gynecologic cancer cell panel viability, ATPlite luminescence, 48 h; series mostly up to 57.5 µM. A digest of the protocol: as §1
Assay [7] has as its system Tov-21-G. The assay is described as above. To be noted: Gynecologic cancer cell panel viability, ATPlite luminescence, 48 h; series mostly up to 57.5 µM. A digest of the protocol:
as §1

The test system of assay [8] is Tov112D. Described as above. To be noted: Gynecologic cancer cell panel viability, ATPlite luminescence, 48 h; series mostly up to 57.5 µM. A digest of the protocol: as §1
Assay [9] is described as follows: Drug repurposing screens with cells derived from glioblastoma tumor samples (AID 1345199). Note: nearly all actives have a fitted effect of over 40% in size. Note: potency is the fitted concentration of half-maximal effect. To be noted: GBM patient neurospheres viability, ATP luminescence, 48 h. A digest of the protocol: (§2)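 Four patient lines of CD133+ GBM neurospheres were screened at several concentrations; hits were retested in those lines plus three slower-growing GBM lines, using 48-hour treatment and ATP-based viability.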

For assay [10], the system named is astro. Described as above. To be noted: viability, ATP luminescence, 48 h; series mostly up to 45.9 µM. A digest of the protocol:
as §2

The mark [11] stands for this setting: at 45.9 µM (top of the series), tumour line B.
The mark [12] stands for this setting: at 45.9 µM (top of the series), tumour line D.
Setting [13] is: at 46 µM (top of the series), tumour line A.
The mark [14] stands for this setting: at 46.1 µM (top of the series), tumour line C.
The mark [15] stands for this setting: at 20 µM (top of the series), tumour line C.
The mark [16] stands for this setting: at 21.2 µM (top of the series), tumour line B.
Setting [17] is: at 21.2 µM (top of the series), tumour line D.

Where “and” joins values, the source holds several entries; their conditions need not be identical. Identical values can stand only once. Records with an inconclusive call do not appear. A structure can be active in one record and inactive in another. Unmarked numbers belong to inactive results. Calls of active or inactive are those of the source. Calls come from the whole dose curve; as a rule, active = well fitted curve in the direction sought with a large enough effect; inconclusive = small, poorly fitted or top-dose-only effect, or another doubt; inactive = no such curve, though single readings can be large; an effect the other way counts as inactive or inconclusive.
% is set by controls: 0 for no effect and ±100 for the full control effect.

As for `CC1(C)O[C@@H]2[C@@H](CO[C@@]3(COS(N)(=O)=O)OC(C)(C)O[C@@H]23)O1`, the Potency result in assay [1], in [2], in assay [3], in assay [4], in assay [5] and in assay [6] was “inactive” in each case. The Potency result in [7] and in assay [8] was “inactive” throughout. In addition, the activity, negative = cell killing is 2.05% in assay [9] (setting [11]), -22.3% in assay [9] (setting [12]), -14.9% in [9] (setting [13]) and -2.36% in assay [9] (setting [14]).
Consider `CC(=O)OCC(=O)[C@@]1(O)[C@H](C)C[C@H]2[C@@H]3CCC4=CC(=O)C=C[C@]4(C)[C@@]3(F)[C@@H](O)C[C@@]21C`, for which the Potency result in assay [1], in assay [2], in assay [3], in assay [4], in assay [5] and in [6] was “inactive” throughout. In addition, the Potency result in assay [7], in assay [8] and in assay [10] was “inactive” throughout. Moreover, the activity, negative = cell killing was -1.02% in [9] (setting [15]); -13.3% in assay [9] (setting [16]); -10.9% in [9] (setting [17]); 1.42% in [9] (setting [11]); -14.4% in [9] (setting [12]); -7.18% in [9] (setting [14]).
As to `OC(CCN1CCCCC1)(c1ccccc1)c1ccccc1`, the Potency result in assay [1], in assay [2], in [3], in [4], in assay [5] and in assay [6] was “inactive” each time. The Potency result in [7] and in assay [8] was “inactive” in each case. The activity, negative = cell killing in [9] (setting [11]) is -13.7%; in assay [9] (setting [12]), -5.27%; in assay [9] (setting [14]), 4.07%. In addition, the Potency in assay [9] (tumour line A) was 12.6 µM (active).
`Cc1c(C(N)=O)cc([N+](=O)[O-])cc1[N+](=O)[O-]`: the Potency result in [1], in [2], in assay [3], in [4], in assay [5] and in assay [6] was “inactive” throughout. The Potency entry in [7], in assay [8] and in assay [10] was “inactive” in each case. Besides, the activity, negative = cell killing was -3.44% in assay [9] (setting [11]), -20.3% in assay [9] (setting [12]), -15.4% in assay [9] (setting [13]) and 1.23% in assay [9] (setting [14]).
As for `CCCCS(=O)(=O)N[C@@H](Cc1ccc(OCCCCC2CCNCC2)cc1)C(=O)O`, the Potency result in assay [1], in assay [2], in [3], in [4], in assay [5] and in assay [6] was “inactive” throughout. The Potency entry in assay [7], in [8] and in assay [10] was “inactive” each time. Further, the figures for the activity, negative = cell killing in [9] (setting [11]), in assay [9] (setting [12]) and in [9] (setting [14]) were -17.7%, -22% and -12.3%, respectively. For the same compound, in assay [9] (tumour line A), the Potency was 11.2 µM (active).
On to `CCN1CCCC1=O`, for which the Potency entry in assay [1], in assay [2], in assay [3], in [4], in assay [5] and in assay [6] was “inactive” in each case. Further, the Potency entry in assay [7], in assay [8] and in [10] was “inactive” in each case. For the same compound, the activity, negative = cell killing in assay [9] (setting [11]) was -8.97%; in assay [9] (setting [12]), 9.06%; in assay [9] (setting [13]), -27.1%; in assay [9] (setting [14]) it was 2.13%.
With `CC1(C)O[C@@H]2C[C@H]3[C@@H]4C[C@H](F)C5=CC(=O)CC[C@]5(C)[C@H]4[C@@H](O)C[C@]3(C)[C@]2(C(=O)CO)O1`, the Potency result in assay [1], in assay [2], in assay [3], in assay [4], in assay [5] and in assay [6] was “inactive” each time. The Potency result in assay [7], in assay [8] and in [10] was “inactive” throughout. Further, the activity, negative = cell killing in assay [9] (setting [15]) was -16.9%; in assay [9] (setting [16]), -8.1%; in assay [9] (setting [17]) it was -28%; in [9] (at 21.3 µM (top of the series), tumour line A) it was -15.3%.
In the case of `CC(O)C(=O)O` (configuration not stated), the Potency entry in [1], in assay [2], in assay [3], in assay [4], in assay [5] and in [6] was “inactive” in each case. The Potency result in [7], in assay [8] and in assay [10] was “inactive” throughout. The activity, negative = cell killing was -5.68% in assay [9] (setting [11]), -11.1% in assay [9] (setting [12]), -8.3% in assay [9] (setting [13]) and -6.94% in assay [9] (setting [14]).
With `CC(=O)OCC(=O)[C@@]1(O)CC[C@H]2[C@@H]3CCC4=CC(=O)C=C[C@]4(C)[C@H]3[C@@H](O)C[C@@]21C`, the Potency entry in assay [1], in assay [2], in assay [3], in [4], in assay [5] and in assay [6] was “inactive” in each case. Besides, the Potency entry in [7], in assay [8] and in [10] was “inactive” in each case. The activity, negative = cell killing is -3.24% in assay [9] (setting [11]), -10.4% in [9] (setting [12]), -4.22% in assay [9] (setting [13]) and 5.52% in [9] (setting [14]).
With `CC[N+](CC)(CCNC(=O)C(=O)NCC[N+](CC)(CC)Cc1ccccc1Cl)Cc1ccccc1Cl`, the Potency entry in assay [1], in [2], in assay [3], in assay [4], in assay [5] and in assay [6] was “inactive” throughout. The Potency result in assay [7], in assay [8] and in [10] was “inactive” each time. Besides, the activity, negative = cell killing is -6.34% in assay [9] (setting [11]), -19.6% in [9] (setting [12]), -23.4% in [9] (setting [13]) and 15.3% in assay [9] (setting [14]).
As to `Nc1nc2ncc(CNc3ccc(C(=O)N[C@@H](CCC(=O)O)C(=O)O)cc3)nc2c(=O)[nH]1`, the Potency result in assay [1], in assay [2], in [3], in assay [4], in [5] and in assay [6] was “inactive” each time. Besides, the Potency result in assay [7], in [8] and in assay [10] was “inactive” each time. The activity, negative = cell killing in assay [9] (setting [11]) was -3.4%; in assay [9] (setting [12]), 4.54%; in [9] (setting [13]), -10.5%; in assay [9] (setting [14]), -9.36%.
As for `CNC(=O)CN(CCN(CCN(CC(=O)[O-])CC(=O)NC)CC(=O)[O-])CC(=O)[O-].O.[Gd+3]`, the Potency entry in assay [1], in [2], in assay [3], in assay [4], in assay [5] and in assay [6] was “inactive” in each case. Besides, the Potency entry in assay [7], in [8] and in [10] was “inactive” each time. For the same compound, the activity, negative = cell killing in assay [9] (setting [11]) was 8.28% and -4.12%; in assay [9] (setting [12]), 7.83% and 10.5%; in assay [9] (setting [13]), -5.02%; in assay [9] (setting [14]), -11.8% and -0.805%. Also, the Potency in assay [9] (tumour line A) was 35.5 µM (active).
`CCN1CCN(c2cc3c(cc2F)c(=O)c(C(=O)O)cn3C2CC2)CC1`: the Potency entry in assay [1], in assay [2], in assay [3], in assay [4], in assay [5] and in assay [6] was “inactive” in each case. In addition, the Potency result in assay [7], in assay [8] and in [10] was “inactive” in each case. Also, the activity, negative = cell killing was 9.67% in assay [9] (setting [11]), -1.9% in [9] (setting [12]), -9.98% in [9] (setting [13]) and 17.2% in assay [9] (setting [14]).
For `O=C(O)CNC(=O)c1ccccc1`, the Potency entry in assay [1], in [2], in assay [3], in assay [4], in assay [5] and in assay [6] was “inactive” throughout. For the same compound, the Potency entry in [7] and in [8] was “inactive” throughout. Moreover, the activity, negative = cell killing in assay [9] (setting [11]) was -9.91%; in assay [9] (setting [12]), -0.469%; in [9] (setting [13]), 3.77%; in assay [9] (setting [14]) it was -1.09%.
